Compounds without any hit were thinned out: in the full panel of roughly 79,000, 15% have a hit. Activity calls are given as the source filed them. Cut-off read from the data, not from the text of the source: active = growth inhibition above about 70%; inactive = the rest.
How the values were obtained:
[1] = NCI Yeast Anticancer Drug Screen. Data for the rad52 strain (AID 147);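 note: 0% = growth of vehicle-treated control cultures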; conditions: S. cerevisiae rad52 mutant growth inhibition, active compounds read high
In short: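 Compounds are applied to a genetically defined yeast strain lacking normal DNA damage repair, and inhibition of growth is expressed relative to cultures given vehicle only.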

[2] = NCI Yeast Anticancer Drug Screen. Data for the mgt1 strain (AID 153); conditions: S. cerevisiae mgt1 mutant growth inhibition, active compounds read high
In short: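 Strain: mgt1 yeast, one of a set carrying defined DNA damage repair or cell cycle control alterations. Compound-treated growth compared with vehicle.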

[3] = NCI Yeast Anticancer Drug Screen. Data for the rad50 strain (AID 155);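 note: 0% = growth of vehicle-only cultures of the same strain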; conditions: S. cerevisiae rad50 strain growth inhibition, active compounds read high
In short: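 Inhibition values express reduced yeast growth in compound-treated cultures relative to vehicle-treated controls.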

[4] = NCI Yeast Anticancer Drug Screen. Data for the mec2-1 strain (AID 157); conditions: S. cerevisiae mec2-1 strain, active compounds read high
In short: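 Strain: mec2-1 (DNA repair/cell cycle alteration). Compound exposure, then growth measured; inhibition expressed relative to vehicle.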

[5] = NCI Yeast Anticancer Drug Screen. Data for the rad14 strain (AID 159);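 note: 0% = growth of vehicle-treated control cultures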; conditions: S. cerevisiae rad14 strain growth inhibition, active compounds read high
In short: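 A mutant yeast strain defective in DNA damage repair is treated with compound; inhibition of its growth is scored against untreated, vehicle-exposed cultures.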

[6] = NCI Yeast Anticancer Drug Screen. Data for the sgs1 mgt1 strain (AID 161);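 note: 0% = growth of cultures given vehicle only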; conditions: S. cerevisiae sgs1 mgt1 strain, active compounds read high
In short: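 Read-out: growth inhibition vs vehicle controls. Cells: mutant yeast strain deficient in DNA damage repair.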

[7] = NCI Yeast Anticancer Drug Screen. Data for the CLN2oe strain (AID 163);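 note: 0% = growth of vehicle-only control cultures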; conditions: S. cerevisiae CLN2oe strain, active compounds read high
In short: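 Growth of a genetically modified yeast strain is measured after compound exposure and compared with cultures given vehicle alone.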

[8] = NCI Yeast Anticancer Drug Screen. Data for the cln2 rad14 strain (AID 165);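 note: 0% = growth equal to vehicle treated cultures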; conditions: S. cerevisiae cln2 rad14 strain, active compounds read high
In short: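 Compounds are applied to the cln2 rad14 yeast strain, and growth is then compared with that of vehicle-treated cultures to give inhibition.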

[9] = NCI Yeast Anticancer Drug Screen. Data for the bub3 strain (AID 167); conditions: S. cerevisiae bub3 mutant strain, active compounds read high
In short: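 Steps: expose the mutant yeast strain to compound; grow alongside vehicle-treated cultures; measure growth; express inhibition against the vehicle cultures.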

[10] = NCI Yeast Anticancer Drug Screen. Data for the wt2 strain (AID 169);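 note: 0% = growth of vehicle-treated yeast cultures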; conditions: S. cerevisiae wt2 strain growth inhibition, active compounds read high
In short: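 This strain belongs to a panel of yeast strains with defined genetic alterations in DNA damage repair or cell cycle control. Compounds are applied, and growth inhibition is measured against vehicle-treated cultures.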

[11] = NCI Yeast Anticancer Drug Screen. Data for the mlh1 strain (AID 171);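 note: 0% = growth of vehicle-treated control cultures of the same strain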; conditions: S. cerevisiae mlh1 strain growth inhibition, active compounds read high
In short: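 Growth of the mutant yeast strain after compound exposure, expressed as inhibition relative to vehicle-only controls.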

[12] = NCI Yeast Anticancer Drug Screen. Data for the sgs1 strain (AID 173);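 note: 0% = growth of vehicle-only control cultures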; conditions: S. cerevisiae sgs1 mutant, active compounds read high
In short: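 Growth of a yeast strain bearing a defined genetic alteration is measured after compound treatment. Inhibition is expressed relative to vehicle-only controls.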

[13] = NCI Yeast Anticancer Drug Screen. Data for the mlh1 rad18 strain (AID 175); conditions: S. cerevisiae mlh1 rad18 strain growth inhibition, active compounds read high
In short: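 Read-out is yeast growth inhibition, calculated against vehicle-only controls. The compound was applied to a strain engineered with DNA damage repair alterations.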

[14] = NCI Yeast Anticancer Drug Screen. Data for the rad50EPP+ strain (AID 151);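 note: 0% = growth of vehicle-treated control cultures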; conditions: S. cerevisiae rad50 mutant strain, active compounds read high
In short: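 Compounds were applied to the rad50EPP+ yeast strain, which bears a defined DNA repair alteration, and growth inhibition was determined relative to vehicle-treated cultures.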

[15] = NCI Yeast Anticancer Drug Screen. Data for the rad18 strain (AID 177); conditions: S. cerevisiae rad18 mutant growth inhibition, active compounds read high
In short: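 Growth of the mutant yeast strain after compound exposure, normalised to vehicle-only cultures.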

[16] = at 5.0 µM (retest, dose inferred, filed as 0.5)
[17] = at 50.0 µM (retest, dose inferred, filed as 5.0)

Measured: growth inhibition

COc1ccc2nc3cccc([N+](=O)[O-])c3c(NCCNCCO)c2c1
inactive: [1]; at 1.2 µM 69% | [2]; at 1.2 µM -2% | [2]; at 3.7 µM 1% | [2]; at 11.0 µM 23% | [2]; at 33.0 µM 69% | [3]; at 1.2 µM 41% | [3]; [16] 36% | [4]; at 1.2 µM 17% | [4]; [16] 1% | [7]; at 1.2 µM -5% | [7]; at 3.7 µM -8% | [7]; at 11.0 µM -5% | [7]; at 33.0 µM 32% | [9]; at 1.2 µM -11% | [9]; at 3.7 µM -17% | [9]; [16] -31% | [9]; at 11.0 µM -11% | [9]; at 33.0 µM 36% | [9]; at 50.0 µM 67.7% | [10]; at 1.2 µM -2% | [10]; at 3.7 µM -1% | [10]; at 11.0 µM 4% | [10]; at 33.0 µM 35% | [11]; at 1.2 µM 1% | [11]; at 3.7 µM 21% | [11]; at 11.0 µM 50% | [13]; [16] 67%
active: [1]; at 3.7 µM 90% | [1]; at 11.0 µM 95% | [1]; at 33.0 µM 96% | [1]; at 100.0 µM 96% | [2]; at 100.0 µM 75% | [3]; at 3.7 µM 81% | [3]; at 11.0 µM 93% | [3]; at 33.0 µM 94% | [3]; [17] 98% | [3]; at 50.0 µM 85% | [3]; at 100.0 µM 95% | [4]; at 3.7 µM 75% | [4]; at 11.0 µM 95% | [4]; at 33.0 µM 96% | [4]; [17] 96% | [4]; at 50.0 µM 89.3% | [4]; at 100.0 µM 97% | [5]; at 1.2 µM 90% | [5]; at 3.7 µM 97% | [5]; at 11.0 µM 99% | [5]; at 33.0 µM 99% | [5]; at 100.0 µM 98% | [6]; [16] 78% | [6]; [17] 94% | [6]; at 50.0 µM 78.2% | [7]; at 100.0 µM 90% | [8]; [16] 81% | [8]; [17] 98% | [8]; at 50.0 µM 86.8% | [9]; [17] 90% | [9]; at 100.0 µM 96% | [10]; at 100.0 µM 94% | [11]; at 33.0 µM 80% | [11]; at 100.0 µM 88% | [12]; at 1.2 µM 80% | [12]; at 3.7 µM 89% | [12]; at 11.0 µM 93% | [12]; at 33.0 µM 95% | [12]; at 100.0 µM 95% | [13]; [17] 98% | [13]; at 50.0 µM 78.2%

CC1=CC(=C(c2ccc(N)c(C)c2)c2ccc(N)c(C)c2)C=CC1=N
inactive: [1]; at 1.2 µM 24% | [1]; at 3.7 µM 41% | [1]; at 11.0 µM 47% | [1]; at 33.0 µM 64% | [14]; at 1.2 µM 8% | [14]; at 3.7 µM 17% | [14]; at 11.0 µM 23% | [14]; at 33.0 µM 30% | [2]; at 1.2 µM -2% | [2]; at 3.7 µM 7% | [2]; at 11.0 µM 12% | [2]; at 33.0 µM 39% | [3]; at 1.2 µM 21% | [3]; at 3.7 µM 10% | [3]; [16] 20% | [3]; at 11.0 µM 18% | [3]; at 33.0 µM 22% | [4]; at 1.2 µM 1% | [4]; at 3.7 µM 5% | [4]; [16] 18% | [4]; at 11.0 µM 3% | [4]; at 33.0 µM 37% | [6]; [16] 30% | [7]; at 1.2 µM 19% | [7]; at 3.7 µM 36% | [7]; at 11.0 µM 41% | [7]; at 33.0 µM 50% | [8]; [16] 9% | [9]; at 1.2 µM 12% | [9]; at 3.7 µM 26% | [9]; [16] 18% | [9]; at 11.0 µM 29% | [9]; at 33.0 µM 54% | [10]; at 1.2 µM -33% | [10]; at 3.7 µM -20% | [10]; at 11.0 µM -31% | [11]; at 1.2 µM 7% | [11]; at 3.7 µM 10% | [11]; at 11.0 µM 14% | [11]; at 33.0 µM 55% | [12]; at 1.2 µM 5% | [12]; at 3.7 µM 19% | [12]; at 11.0 µM 18% | [12]; at 33.0 µM 51% | [13]; [16] 51% | [15]; at 1.2 µM 2% | [15]; at 3.7 µM 20% | [15]; at 11.0 µM 20% | [15]; at 33.0 µM 35%
active: [1]; at 100.0 µM 97% | [14]; at 100.0 µM 83% | [2]; at 100.0 µM 97% | [3]; [17] 87% | [3]; at 50.0 µM 85.2% | [3]; at 100.0 µM 96% | [4]; [17] 97% | [4]; at 50.0 µM 89.6% | [4]; at 100.0 µM 96% | [6]; [17] 79% | [6]; at 50.0 µM 83.7% | [7]; at 100.0 µM 97% | [8]; [17] 75% | [8]; at 50.0 µM 74.5% | [9]; [17] 97% | [9]; at 50.0 µM 89.8% | [9]; at 100.0 µM 96% | [10]; at 33.0 µM 75% | [10]; at 100.0 µM 97% | [11]; at 100.0 µM 96% | [12]; at 100.0 µM 95% | [13]; [17] 94% | [13]; at 50.0 µM 84.8% | [15]; at 100.0 µM 96%

O=NC1c2cccc3cccc(c23)C1N=O (centres undefined)
active: [14]; at 11.0 µM 81% | [14]; at 33.0 µM 92% | [14]; at 100.0 µM 93% | [2]; at 33.0 µM 86% | [2]; at 100.0 µM 94% | [3]; at 11.0 µM 84% | [3]; at 33.0 µM 93% | [3]; [17] 96% | [3]; at 50.0 µM 97% | [3]; at 100.0 µM 94% | [4]; [17] 94% | [4]; at 50.0 µM 94.3% | [5]; at 33.0 µM 92% | [5]; at 100.0 µM 97% | [6]; [17] 97% | [6]; at 50.0 µM 97.3% | [8]; [17] 92% | [8]; at 50.0 µM 80.5% | [9]; [17] 95% | [9]; at 50.0 µM 89% | [10]; at 33.0 µM 77% | [10]; at 100.0 µM 94% | [11]; at 33.0 µM 88% | [11]; at 100.0 µM 94% | [12]; at 33.0 µM 89% | [12]; at 100.0 µM 95% | [13]; [17] 98% | [13]; at 50.0 µM 97.3% | [15]; at 3.7 µM 70% | [15]; at 11.0 µM 94% | [15]; at 33.0 µM 95% | [15]; at 100.0 µM 95%
inactive: [14]; at 1.2 µM 11% | [14]; at 3.7 µM 41% | [2]; at 1.2 µM 4% | [2]; at 3.7 µM 12% | [2]; at 11.0 µM 47% | [3]; at 1.2 µM 19% | [3]; at 3.7 µM 49% | [3]; [16] 17% | [4]; at 1.2 µM -2% | [4]; at 3.7 µM 0% | [4]; [16] 13% | [4]; at 11.0 µM -1% | [4]; at 33.0 µM 31% | [4]; at 100.0 µM 45% | [5]; at 1.2 µM 4% | [5]; at 3.7 µM 25% | [5]; at 11.0 µM 40% | [6]; [16] 30% | [7]; at 1.2 µM 4% | [7]; at 3.7 µM 8% | [7]; at 11.0 µM 24% | [7]; at 33.0 µM 43% | [7]; at 100.0 µM 54% | [8]; [16] 6% | [9]; at 1.2 µM -10% | [9]; at 3.7 µM -20% | [9]; [16] -3% | [9]; at 11.0 µM 16% | [9]; at 33.0 µM 27% | [9]; at 100.0 µM 44% | [10]; at 1.2 µM 2% | [10]; at 3.7 µM 9% | [10]; at 11.0 µM 36% | [11]; at 1.2 µM 2% | [11]; at 3.7 µM 13% | [11]; at 11.0 µM 40% | [12]; at 1.2 µM 7% | [12]; at 3.7 µM 23% | [12]; at 11.0 µM 58% | [13]; [16] 48% | [15]; at 1.2 µM 22%

From PubChem BioAssay (NCI)
